In PubChem BioAssay (EPA / NIEHS):
Results filed as inconclusive are left out. Calls of active or inactive are those of the source. Rule for the calls: active = hit-call score of the fitted dose curve at least 0.9, where 1 is the maximum; inconclusive = response in the unintended direction; inactive = score below 0.9.

Tests used:
[1] = target: Estrogen receptor (Homo sapiens) (UniProt P03372); assay: OT_ER_ERaERa_1440: Odyssey Thera (OT) 24-hour HEK293T Protein-Complementation Assay for Estrogen Receptor-alpha/-alpha Homodimer (AID 2283349);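 note: hits raise fluorescence above DMSO for agonists and antagonists alike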
Chain of Estrogen receptor (Homo sapiens) (P03372 whole entry, looked up, the tested form may be a part): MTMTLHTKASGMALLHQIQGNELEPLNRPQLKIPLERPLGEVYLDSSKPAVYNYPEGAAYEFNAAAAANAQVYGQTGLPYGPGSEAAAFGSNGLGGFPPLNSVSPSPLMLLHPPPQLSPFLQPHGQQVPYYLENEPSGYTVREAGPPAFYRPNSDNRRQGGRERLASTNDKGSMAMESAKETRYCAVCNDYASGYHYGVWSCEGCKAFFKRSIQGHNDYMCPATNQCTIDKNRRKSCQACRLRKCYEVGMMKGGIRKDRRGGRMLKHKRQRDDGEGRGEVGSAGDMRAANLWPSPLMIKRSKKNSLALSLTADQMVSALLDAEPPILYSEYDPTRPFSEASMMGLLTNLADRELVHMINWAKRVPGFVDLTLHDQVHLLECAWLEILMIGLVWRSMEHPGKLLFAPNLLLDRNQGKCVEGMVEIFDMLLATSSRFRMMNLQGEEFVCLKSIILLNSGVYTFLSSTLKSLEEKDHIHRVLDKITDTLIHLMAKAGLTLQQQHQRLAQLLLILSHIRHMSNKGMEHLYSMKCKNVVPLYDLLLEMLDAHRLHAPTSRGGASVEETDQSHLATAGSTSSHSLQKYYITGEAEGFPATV
Procedure, shortened: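 HEK293T cells stably expressing the human ER alpha ligand-binding domain (aa 310-547) as a homodimer PCA were dosed for 24 hours. Fluorescence intensity was read by laser scanning cytometry, and gain of signal was fitted relative to DMSO vehicle.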

[2] = target: Estrogen receptor (Homo sapiens) (UniProt P03372); assay: OT_ER_ERaERa_0480: Odyssey Thera (OT) 8-hour HEK293T Protein-Complementation Assay for Estrogen Receptor-alpha/-alpha Homodimer (AID 2283351);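 note: rise in fluorescence from reassembled reporter fragments on ERα LBD homodimer in nucleus or whole cell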
Procedure, shortened: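 Binding reporter in which dimerisation of ERα LBD (aa 310-547) fusions reconstitutes a fluorescent reporter in HEK293T cells. Compounds incubated 8 h; mean fluorescence intensity increase versus DMSO scored.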

[3] = target: T1, Estrogen receptor (Homo sapiens) + Estrogen receptor beta (Homo sapiens) (UniProt P03372+Q92731); assay: OT_ER_ERaERb_0480: Odyssey Thera (OT) 8-hour HEK293T Protein-Complementation Assay for Estrogen Receptor-alpha/-beta Heterodimer (AID 2283352)
T1 sequence (P03372 whole entry, looked up, the tested form may be a part): as above
T1 sequence (Q92731 whole entry, looked up, the tested form may be a part): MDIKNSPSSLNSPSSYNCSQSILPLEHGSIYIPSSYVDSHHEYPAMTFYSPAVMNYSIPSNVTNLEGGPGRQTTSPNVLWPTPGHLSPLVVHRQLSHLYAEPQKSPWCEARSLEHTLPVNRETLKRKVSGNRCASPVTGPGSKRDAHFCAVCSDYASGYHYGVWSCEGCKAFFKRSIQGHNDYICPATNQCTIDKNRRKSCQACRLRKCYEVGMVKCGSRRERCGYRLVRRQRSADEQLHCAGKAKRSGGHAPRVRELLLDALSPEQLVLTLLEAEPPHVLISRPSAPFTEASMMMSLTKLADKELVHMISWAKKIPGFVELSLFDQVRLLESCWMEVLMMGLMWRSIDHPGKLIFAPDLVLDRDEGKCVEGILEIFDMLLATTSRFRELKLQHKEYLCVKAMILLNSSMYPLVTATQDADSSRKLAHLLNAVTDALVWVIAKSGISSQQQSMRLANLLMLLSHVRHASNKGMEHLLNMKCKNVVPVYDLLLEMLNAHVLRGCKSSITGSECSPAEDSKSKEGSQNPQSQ
Procedure, shortened: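 HEK293T protein-fragment complementation assay of ER-alpha/ER-beta LBD heterodimerisation, read 8 h after dosing. Mean nuclear/cytoplasmic fluorescence intensity measured by laser scanning cytometry; gain of signal fitted relative to DMSO.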

[4] = target: T1, Estrogen receptor (Homo sapiens) + Estrogen receptor beta (Homo sapiens); assay: OT_ER_ERaERb_1440: Odyssey Thera (OT) 24-hour HEK293T Protein-Complementation Assay for Estrogen Receptor-alpha/-beta Homodimer (AID 2283356);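 note: heteromer of ER alpha and ER beta binding domains; hits raise reporter fluorescence and both agonists and antagonists give an increase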
Procedure, shortened: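 HEK293T stably expressing a PCA of ER alpha LBD (aa 310-547) and ER beta LBD (aa 263-489). After 24 h compound exposure, mean fluorescence intensity in nucleus (agonists) or nucleus and cytoplasm (antagonists) measured by laser scanning cytometry versus vehicle.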

[5] = target: Estrogen receptor beta (Homo sapiens) (UniProt Q92731); assay: OT_ER_ERbERb_0480: Odyssey Thera (OT) 8-hour HEK293T Protein-Complementation Assay for Estrogen Receptor-beta/-beta Homodimer (AID 2283357);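 note: active means signal gain over DMSO baseline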
Chain of Estrogen receptor beta (Homo sapiens) (Q92731 whole entry, looked up, the tested form may be a part): as above
Procedure, shortened: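 Fluorescence intensity, nuclear for agonists and nuclear plus cytoplasmic for antagonists, was quantified by laser scanning cytometry versus vehicle after 8 h treatment. The cells were HEK293T stably carrying ER beta LBD fragment-complementation partners.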

PGR (gene 5241) = PGR (gene 5241) (UniProt P06401); assay: NVS_NR_hPR: NovaScreen (NVS) Nuclear Receptor Binding Assay for human Progestron Receptor (PR) (AID 2283360);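 note: active means loss of bound radioligand signal versus DMSO baseline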
Chain of PGR (gene 5241) (P06401 whole entry, looked up): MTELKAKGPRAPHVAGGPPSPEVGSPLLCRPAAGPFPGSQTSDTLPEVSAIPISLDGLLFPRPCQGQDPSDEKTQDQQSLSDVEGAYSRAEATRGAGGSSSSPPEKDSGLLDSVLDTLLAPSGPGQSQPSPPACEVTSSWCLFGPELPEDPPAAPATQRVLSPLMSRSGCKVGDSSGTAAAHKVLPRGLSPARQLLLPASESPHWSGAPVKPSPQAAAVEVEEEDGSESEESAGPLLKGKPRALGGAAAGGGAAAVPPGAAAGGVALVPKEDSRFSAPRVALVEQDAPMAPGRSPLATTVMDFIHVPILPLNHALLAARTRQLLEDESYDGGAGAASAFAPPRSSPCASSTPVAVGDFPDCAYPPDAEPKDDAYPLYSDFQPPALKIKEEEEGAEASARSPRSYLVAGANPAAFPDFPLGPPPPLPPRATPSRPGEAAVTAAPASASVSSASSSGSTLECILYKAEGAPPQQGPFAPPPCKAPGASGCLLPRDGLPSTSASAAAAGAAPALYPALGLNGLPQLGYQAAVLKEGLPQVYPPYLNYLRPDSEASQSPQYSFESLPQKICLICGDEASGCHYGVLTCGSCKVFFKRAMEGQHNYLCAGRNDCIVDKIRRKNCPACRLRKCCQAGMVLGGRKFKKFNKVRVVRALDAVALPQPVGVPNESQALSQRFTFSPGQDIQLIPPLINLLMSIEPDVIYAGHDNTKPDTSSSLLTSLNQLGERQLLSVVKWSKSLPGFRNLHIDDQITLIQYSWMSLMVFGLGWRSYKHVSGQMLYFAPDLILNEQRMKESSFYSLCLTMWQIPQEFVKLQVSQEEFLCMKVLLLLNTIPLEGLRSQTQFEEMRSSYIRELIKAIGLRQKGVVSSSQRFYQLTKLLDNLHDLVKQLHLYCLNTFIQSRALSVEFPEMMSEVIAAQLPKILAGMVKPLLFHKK
Procedure, shortened: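 T47D lysate; tritiated or iodinated radioligand; scintillation count at 18 h. DMSO = negative control/baseline. Primary: 25 uM, duplicate. Secondary: concentration series for actives.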

[6] = target: Androgen Receptor/SRC-1 Co-activator, AR (gene 367) (UniProt P10275); assay: OT_AR_ARSRC1_0960: Odyssey Thera (OT) 16-hour HEK293T Protein-Complementation Assay for Androgen Receptor/SRC-1 Co-activator (AID 2283353);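 note: actives raise the signal above DMSO so potency reflects increased AR and SRC-1 complex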
Chain of Androgen Receptor/SRC-1 Co-activator, AR (gene 367) (P10275 whole entry, looked up, the tested form may be a part): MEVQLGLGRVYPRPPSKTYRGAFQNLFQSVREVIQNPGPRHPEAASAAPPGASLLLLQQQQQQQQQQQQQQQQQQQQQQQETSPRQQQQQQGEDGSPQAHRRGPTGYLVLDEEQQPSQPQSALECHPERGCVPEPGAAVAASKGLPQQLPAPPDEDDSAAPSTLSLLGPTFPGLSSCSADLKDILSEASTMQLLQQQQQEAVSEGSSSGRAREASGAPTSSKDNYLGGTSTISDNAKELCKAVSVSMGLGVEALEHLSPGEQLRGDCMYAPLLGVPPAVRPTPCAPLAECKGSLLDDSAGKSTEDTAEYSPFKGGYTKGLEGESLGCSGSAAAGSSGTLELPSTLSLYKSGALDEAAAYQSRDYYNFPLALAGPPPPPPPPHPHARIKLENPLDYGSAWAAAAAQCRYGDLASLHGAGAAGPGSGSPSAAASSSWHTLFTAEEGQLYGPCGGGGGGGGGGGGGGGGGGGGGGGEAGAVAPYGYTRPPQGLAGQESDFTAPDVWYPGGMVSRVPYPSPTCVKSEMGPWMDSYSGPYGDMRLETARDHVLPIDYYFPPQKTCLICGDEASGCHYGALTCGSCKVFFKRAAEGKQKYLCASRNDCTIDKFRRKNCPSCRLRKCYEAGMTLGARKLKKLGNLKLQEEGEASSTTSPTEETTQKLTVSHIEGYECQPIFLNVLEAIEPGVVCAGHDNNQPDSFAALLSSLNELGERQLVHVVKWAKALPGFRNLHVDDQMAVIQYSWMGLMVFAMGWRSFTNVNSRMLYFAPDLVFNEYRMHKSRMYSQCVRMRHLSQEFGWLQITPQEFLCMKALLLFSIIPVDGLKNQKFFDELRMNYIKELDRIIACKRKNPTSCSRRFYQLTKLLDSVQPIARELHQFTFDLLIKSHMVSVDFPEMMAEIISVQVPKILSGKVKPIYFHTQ
Procedure, shortened: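 Interaction of AR with SRC-1 was followed by YFP fragment complementation in HEK293T cells after 16 h of dosing. Gain of nuclear-over-cytoplasmic 488 nm fluorescence against DMSO controls defined activity.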

[7] = target: Androgen Receptor/SRC-1 Co-activator, AR (gene 367) (UniProt P10275); assay: OT_AR_ARSRC1_0480: Odyssey Thera (OT) 8-hour HEK293T Protein-Complementation Assay for Androgen Receptor/SRC-1 Co-activator (AID 2283354);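 note: hits raise the complementation signal above DMSO so AC50 marks enhancers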
Procedure, shortened: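 HEK293T cells stably expressing AR and SRC-1 fused to Venus YFP fragments, imaged 8 h after dosing. Complementation fluorescence scored as nuclear/cytoplasmic ratio at 488 nm in at least 400 cells per image; gain fitted versus DMSO.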

[8] = target: Retinoic acid receptor alpha (Homo sapiens) (UniProt P10276); assay: NVS_NR_hRAR_Antagonist: NovaScreen (NVS) Nuclear Receptor Binding Assay for human Retinoic Acid Alpha Receptor Antagonism (RAR) (AID 2283358)
Chain of Retinoic acid receptor alpha (Homo sapiens) (P10276 whole entry, looked up): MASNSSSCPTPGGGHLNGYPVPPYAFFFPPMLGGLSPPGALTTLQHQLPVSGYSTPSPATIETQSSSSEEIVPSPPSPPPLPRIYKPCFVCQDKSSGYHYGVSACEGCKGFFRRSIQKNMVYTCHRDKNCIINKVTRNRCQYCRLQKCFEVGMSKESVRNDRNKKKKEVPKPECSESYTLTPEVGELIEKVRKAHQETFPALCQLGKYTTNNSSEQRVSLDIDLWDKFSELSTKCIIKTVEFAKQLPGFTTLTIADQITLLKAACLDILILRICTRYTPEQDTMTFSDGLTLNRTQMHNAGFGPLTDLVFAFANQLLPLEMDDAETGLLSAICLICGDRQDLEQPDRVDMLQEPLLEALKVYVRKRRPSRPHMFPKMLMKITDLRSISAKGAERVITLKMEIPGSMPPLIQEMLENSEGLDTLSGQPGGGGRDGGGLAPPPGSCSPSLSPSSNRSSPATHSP
Procedure, shortened: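 Cell-free TR-FRET binding assay with extracted human RARalpha in antagonist mode, read 2 h after dosing. Loss of signal was fitted relative to DMSO; the primary screen used 25 uM in duplicate, with concentration series on follow-up.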

[9] = target: human Peroxisome Proliferator-activated Receptor alpha (PPARa), PPARA (gene 5465) (UniProt Q07869); assay: NVS_NR_hPPARa: NovaScreen (NVS) Nuclear Receptor Binding Assay for human Peroxisome Proliferator-activated Receptor alpha (PPARa) (AID 2283359);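 note: activity means loss of TR-FRET signal versus DMSO baseline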
Chain of human Peroxisome Proliferator-activated Receptor alpha (PPARa), PPARA (gene 5465) (Q07869 whole entry, looked up): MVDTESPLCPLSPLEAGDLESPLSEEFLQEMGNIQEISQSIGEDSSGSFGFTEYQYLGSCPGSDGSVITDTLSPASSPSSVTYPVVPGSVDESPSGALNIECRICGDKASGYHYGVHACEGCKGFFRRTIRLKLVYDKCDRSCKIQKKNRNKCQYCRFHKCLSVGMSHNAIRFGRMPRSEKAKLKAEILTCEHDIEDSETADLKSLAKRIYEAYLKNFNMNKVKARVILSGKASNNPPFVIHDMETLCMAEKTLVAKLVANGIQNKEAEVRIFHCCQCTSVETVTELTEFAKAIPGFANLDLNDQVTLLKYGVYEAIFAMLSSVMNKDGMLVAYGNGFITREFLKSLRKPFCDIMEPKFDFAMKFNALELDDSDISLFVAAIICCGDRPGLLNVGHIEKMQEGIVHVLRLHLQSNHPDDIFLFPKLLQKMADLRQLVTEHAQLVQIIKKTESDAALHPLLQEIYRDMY
Procedure, shortened: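 Cell-free TR-FRET binding assay with extracted PPARα protein, read 1 h after dosing. Primary screen in duplicate at 25 uM, with actives retested in concentration series. Loss of signal versus DMSO.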

In the case of C[C@@H](Oc1ccc(CNC(=O)c2cccnc2Oc2ccc3c(c2)OCO3)c(F)c1)C(=O)O, the outcome [1] is reported as “inactive”, the outcome [2] is reported as “inactive” and the outcome [3] is reported as “inactive”. The outcome [4] was “inactive”, the outcome [5] was “inactive” and the outcome (PGR (gene 5241)) was “inactive”.

O=C(O)CO was tested, and the outcome [1] was “inactive”, the outcome [2] was “inactive” and the outcome [4] was “inactive”. The outcome [5] was “inactive”.

In the case of OCCNCCO, the AC50 [1] is reported as 11900 nM (active) and the outcome [2] is reported as “inactive”.

In the case of CCCCCCCCN(C)C, the outcome [1] is reported as “inactive” and the outcome [2] is reported as “inactive”.

For CC(C)c1nnc2ccc(-c3ocnc3-c3cc(F)ccc3F)cn12, the outcome [1] was “inactive”, the outcome [2] was “inactive” and the outcome [3] was “inactive”. For the same compound, the outcome [4] was “inactive” and the outcome [5] was “inactive”.

For COCc1nnc(-c2ccc[n+]([O-])c2)n1-c1c(Cl)c(Cl)cc2[nH]c(=O)c(=O)[nH]c12, the outcome [1] was “inactive”, the outcome [2] was “inactive” and the outcome [3] was “inactive”. The outcome [6] was “inactive”, the outcome [7] was “inactive” and the outcome [4] was “inactive”. The outcome [5] was “inactive”.

In the case of CCCCCCCC/C=C\CCCCCCCC(=O)OC[C@@H](O)[C@H]1OC[C@H](O)[C@H]1O, the outcome [1] is reported as “inactive”, the outcome [2] is reported as “inactive” and the outcome [3] is reported as “inactive”. For the same compound, the outcome [4] was “inactive”, the outcome [5] was “inactive” and the outcome [8] was “inactive”. The AC50 [9] was 845 nM (active).

For c1ccc2ncccc2c1, the outcome [1] was “inactive” and the outcome [2] was “inactive”.

In the case of CCCCCOC(C)=O, the outcome [1] is reported as “inactive” and the outcome [2] is reported as “inactive”.

In the case of O=S1(=O)CCCO1, the outcome [1] is reported as “inactive”, the outcome [2] is reported as “inactive” and the outcome [3] is reported as “inactive”. The outcome [4] was “inactive” and the outcome [5] was “inactive”.

With NC(N)=O the outcome [1] was “inactive”, the outcome [2] was “inactive” and the outcome [3] was “inactive”. For the same compound, the outcome [4] was “inactive” and the outcome [5] was “inactive”.

For CCOC(N)=O, the outcome [1] was “inactive” and the outcome [2] was “inactive”.

For COc1cc2c(c(OC)c1OC)-c1ccc(OC)c(=O)cc1[C@@H](NC(C)=O)CC2, the outcome [1] was “inactive”, the outcome [2] was “inactive” and the outcome [3] was “inactive”. The AC50 [6] was 133 nM (active), the outcome [7] was “inactive” and the outcome [4] was “inactive”. For the same compound, the outcome [5] was “inactive”.

For CCCCCCCCCCCCCCO, the outcome [1] was “inactive”, the outcome [2] was “inactive” and the outcome [3] was “inactive”. For the same compound, the outcome [4] was “inactive”, the outcome [5] was “inactive” and the outcome [9] was “inactive”.

With O=C(O)c1cccc(C(=O)O)c1 the outcome [1] was “inactive” and the outcome [2] was “inactive”.
